Screening data (PubChem BioAssay)
Sampled rows, rich in hits. Any-hit rate of the full collection: about 3.5%.
FBW7 activator: activators of human E3 ligase FBW7. normalized activity (activation), % at 26.1 µM. AlphaScreen FBW7–phospho-cyclin E peptide binding, activator screen. Q969H0. AID 1259310. 650,000 tested, 0.13% active; in the data active = normalized activity above about 1.9%;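 also: purified mutant Fbw7 with reduced substrate affinity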
Target sequence (Q969H0 whole entry, looked up): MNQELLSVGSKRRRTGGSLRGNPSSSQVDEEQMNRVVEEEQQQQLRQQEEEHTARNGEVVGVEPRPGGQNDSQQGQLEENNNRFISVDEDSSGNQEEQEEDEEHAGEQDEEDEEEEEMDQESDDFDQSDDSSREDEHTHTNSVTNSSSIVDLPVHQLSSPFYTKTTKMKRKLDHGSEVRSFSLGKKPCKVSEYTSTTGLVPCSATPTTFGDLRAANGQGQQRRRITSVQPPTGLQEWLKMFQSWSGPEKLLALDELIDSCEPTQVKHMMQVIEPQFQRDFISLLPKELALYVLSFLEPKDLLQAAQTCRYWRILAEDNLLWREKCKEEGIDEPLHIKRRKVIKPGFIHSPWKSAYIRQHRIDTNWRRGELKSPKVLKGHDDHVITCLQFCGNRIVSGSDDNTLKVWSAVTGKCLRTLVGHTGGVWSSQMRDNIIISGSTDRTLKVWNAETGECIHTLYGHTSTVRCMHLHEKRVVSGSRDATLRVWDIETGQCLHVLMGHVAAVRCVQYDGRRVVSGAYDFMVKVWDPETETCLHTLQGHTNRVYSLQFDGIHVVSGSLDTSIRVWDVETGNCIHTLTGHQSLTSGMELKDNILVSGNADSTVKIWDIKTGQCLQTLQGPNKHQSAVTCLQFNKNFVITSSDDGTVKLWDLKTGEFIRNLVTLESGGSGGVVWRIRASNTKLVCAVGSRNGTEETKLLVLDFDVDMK
TEAD-YAP block: TEAD-YAP interaction inhibition | HEK-TIYL cells, TEAD-Gal4/YAP UAS-luciferase luminescence | inhibition, % at 9.12 µM | 640,000 tested, 1.4% active | AID 1259422; in the data active = inhibition above about 32%;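 also: 0% = median of test compound wells and 100% = reference inhibitor wells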
MITF primary: human MITF inhibition, primary screen | AlphaScreen MITF homodimerization, bead proximity signal | inhibition, % at 2.6 µM | 650,000 tested, 0.91% active | AID 1259374; in the data active = inhibition above about 50%;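 also: 0% = vehicle wells with protein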
GPR151 ag: human GPR151 activation; Q8TDV0; PathHunter beta-arrestin GPR151 cells, luminescence; activation, % at 11.2 µM; 650,000 tested, 1% active; AID 1508602; in the data active = activation above about 4.9%;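 also: 0% = median of compound wells and 100% = cells with positive control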
* marks the source's active call; other numbers are inactive results.

SMILES | FBW7 activator | TEAD-YAP block | MITF primary | GPR151 ag
COCC(=O)N1CCCC(CNS(=O)(=O)c2ccc(OC)cc2)C1 (stereo unspecified) | 0 | 5 | -1 | -1
C=CCOC(=O)C1=C(C)NC(SCC(=O)Nc2ccc(C)c(Cl)c2)=C(C#N)C1c1cccs1 (stereo unspecified) | 0 | 4 | -4 | 1
Nc1ncc(N=Nc2cc(C(=O)O)cc(C(=O)O)c2)s1 | 0 | 12 | 61* | 0
COc1ccc(CC(=O)NCc2ccc(Cl)cc2)cc1 | 0 | 40* | 7 | 0
c1ccc(CNc2nc(NCc3cccnc3)nc3c2ncn3-c2ccsc2)cc1 | 0 | 32 | 11 | -3
CCOc1ccc2ccc(OCC)c(C=C3C(=O)NC(=O)NC3=O)c2c1 | 0 | -30 | 18 | -1
CCN(CC)c1nnnc2c1sc1nc(N3CCOCC3)c3c(c12)CCCC3 | 0 | -3 | -3 | 0
COc1ccc(C)cc1NS(=O)(=O)c1ccc(SC)cc1 | 0 | 8 | 23 | 0
COc1ccc(S(=O)(=O)Nc2cccc(-c3ccc(N4CCCCC4)nn3)c2)cc1C | 0 | 46* | -10 | -3
Cn1cnnc1-c1ccc(Nc2ncc(F)c(-c3ccccc3)n2)cc1 | 0 | 41* | 16 | 1
COc1ccc(N2CCN(Cc3ccsc3)CC2)cc1 | 1 | -1 | 67* | -1
Cn1c(SCC(=O)Nc2ccc(F)c(F)c2)nnc1-c1ccccn1 | 0 | -13 | 3 | 3
O=C(NCCc1ccc(O)cc1)c1csc(Nc2ccc(-n3ccnc3)cc2)n1 | 0 | 31 | 25 | -2
CC(=O)Nc1cccc(-c2cnc3c(N4CCN(C(=O)c5ccco5)CC4)nccn23)c1 | 0 | 93* | -9 | -5
Cc1csc(NC(=O)c2cc([N+](=O)[O-])ccc2Sc2nnnn2C)n1 | 0 | 39* | 2 | 2
Nc1ncc(N=Nc2cc(C(=O)O)ccc2Cl)s1 | 0 | 3 | 9 | -2
CC(=O)c1ccc(C(=O)Nc2nc3c(s2)CCCC3)cc1 | 0 | 65* | 4 | -1
N#Cc1ccc(/C=C2\SC(=S)N(N3C(=O)C4CC4C3=O)C2=O)cc1 (stereo unspecified) | 0 | -4 | -2 | 3
CCCOC1C(C2COC(C)(C)O2)OC2OC(C)(C)OC21 (stereo unspecified) | 0 | 8 | 14 | -2
Cc1cc(C)c(S(=O)(=O)NCc2ccncc2)c(C)c1 | 0 | 46* | -6 | 0
COc1ccc(-c2nc(NCCN(C(C)C)C(C)C)c3ncn(-c4ccsc4)c3n2)cn1 | 0 | 35* | 13 | -1
Cc1ccc(C2/C(=C(/O)c3ccc(F)cc3)C(=O)C(=O)N2CCN(C)C)cc1 (stereo unspecified) | 0 | -9 | -13 | -1
CC(C)c1nc2c(-c3cn[nH]c3)cccc2c(=O)[nH]1 | 0 | 32* | 13 | -1
COc1cccc(/C=N/NC(=O)c2cc(Br)ccc2OC(C)C)c1O | 0 | 78* | 14 | -2
CCOc1ccccc1NS(=O)(=O)c1ccc(OC)c(C)c1 | 1 | 4 | 17 | -1
SMILES | FBW7 activator | TEAD-YAP block | MITF primary | GPR151 ag
Nc1nonc1-c1nc2ccccc2n1CC(=O)Nc1ccccc1F | 0 | 54* | 1 | 1
COc1cc(C(=O)Nc2sc3c(c2C#N)CCC3)cc(OC)c1OC | 0 | 41* | 4 | 0
CCN(CC)CC(=O)Nc1c2c(nc3ccccc13)CCCC2 | 0 | -1 | 44 | 0
Cc1ccc(C)c(N2CCN(C(=O)C34CC5CC(C3)CC(n3nnc(C)n3)(C5)C4)CC2)c1 | 1 | 37* | 24 | -1
O=C(Nc1cccc(N2CCC(NCCn3ccnc3)CC2)c1)C1CC1 | 0 | 8 | 2 | 0
CCn1c(-c2ccc(Cl)cc2)csc1=Nc1ccc(NC(C)=O)cc1 | 0 | 80* | 22 | 0
COc1ccc(/C(C#N)=C/c2ccc3c(c2)OCO3)cc1OC | 1 | 37* | 18 | -3
Oc1c(C(c2ccc(Cl)cc2)N2CCCCC2)ccc2cccnc12 (stereo unspecified) | -2 | 71* | 3 | -1
CCOCCOC(=O)c1[nH]c2c(c1C)C(=O)CC(c1ccco1)C2 (stereo unspecified) | 0 | 51* | -6 | 0
O=[N+]([O-])c1ccc(NS(=O)(=O)c2ccc(Br)cc2)cc1 | 0 | 4 | 1 | 1
COc1cccc(CNc2cccc(F)c2)c1OC | 0 | 2 | 15 | -1
COc1cccc(/C=N/Nc2ccc(S(=O)(=O)O)cc2)c1O | 0 | 10 | 21 | 1
C=CCNc1nc(N)c(C(N)=NC#N)s1 | 0 | 74* | -1 | 2
Cc1ccc(-c2ncnn2-c2sc3c(c2C#N)CCCCC3)cc1 | -1 | 2 | 5 | -1
O=C(NCc1ccco1)C(=O)N1CCCCCC1 | 0 | 5 | -13 | 0
CCCCOC(=O)C1C2C=CC3(CN(c4ccc(C)cc4)C(=O)C13)O2 (stereo unspecified) | 0 | 8 | 5 | 1
Cc1ccc(NC(=O)Cn2c(C)cc(=O)c3ccccc32)cc1C | 1 | 45* | 10 | 3
CC1(C)CC(=NNC(=O)c2ccncc2)CC(C)(C)N1 | 0 | -2 | -5 | 0
CCCCC(=O)N(c1cccc(Cl)c1)C1C=CS(=O)(=O)C1 (stereo unspecified) | 0 | -4 | 4 | 2
COc1ccc(N2C(=O)c3ccccc3NC2c2ccc(-c3ccc([N+](=O)[O-])cc3)o2)cc1 (stereo unspecified) | 0 | 41* | -4 | 0
CC1CC(C)CN(c2ncnc(N)c2[N+](=O)[O-])C1 (stereo unspecified) | 0 | 62* | 12 | 2
N#Cc1ccc(Nc2ncc(Cl)c(Nc3ccccc3C(N)=O)n2)cc1 | 0 | 26 | 14 | 0
CCCCOc1ccc(-c2cnc(S(C)(=O)=O)nc2)cc1 | 0 | 46* | 0 | 2
COc1cc(OC)c(OC)cc1CN1CCSCC1 | 0 | -5 | 40 | 0
Cc1cc(NCc2ccccc2)nc(Nc2ccc(N3CCOCC3)cc2)n1 | 0 | 49* | 15 | 0
SMILES | FBW7 activator | TEAD-YAP block | MITF primary | GPR151 ag
CCCN(CCC)C(=O)c1cccc(Cl)c1 | 0 | 5 | 3 | 0
COc1cc(Nc2nccn3c(-c4cccc(N)c4)cnc23)cc(OC)c1OC | -1 | 43* | 2 | 0
Cc1ccc(S(=O)(=O)Nc2ccc3c(c2)N(C(=O)c2cccs2)CCC3)cc1 | 0 | 50* | 24 | 0
NC(=O)c1ccc(Nc2nccc(-c3cccc(Nc4ccccc4)c3)n2)cc1Cl | 0 | 36* | -2 | 0
COc1cc2cc(C#N)c(SCC(=O)N3CCOCC3)nc2cc1OC | 0 | -3 | -7 | 2
CCc1ccc(N(CC(=O)NC(C)CC)S(C)(=O)=O)cc1 (stereo unspecified) | 1.9* | 11 | 18 | -1
COc1ccc(C(=O)NC2CCSC2=O)cc1[N+](=O)[O-] (stereo unspecified) | 2.0* | -6 | 21 | -1
